Compound activity (PubChem BioAssay)
Most compounds without a hit are left out; they make up all but 1.1% or so of the library.
PrPC surface inh – cell surface PrPC inhibition, primary TR-FRET screen; TR-FRET read-out; inhibition, % at 13.8 µM; actives 0.43% (n = 370,000); in the data active = inhibition above about 24%
BJeLR lethal – kills HRASV12-expressing BJeLR cells. BJeLR (HRASV12) viability, CellTiter-Glo ATP luminescence, 48 h. inhibition, % (test concentration not listed). actives 0.17% (n = 300,000); in the data active = inhibition above about 50%
SARS 3CLpro inh – SARS-CoV 3CLpro protease inhibition | P0C6X7 | recombinant SARS-CoV 3CLpro, quenched FRET peptide cleavage | inhibition, % at 6 µM | actives 0.14% (n = 290,000); in the data active = inhibition above about 12%
DUSP3 inh – DUSP3 (human) phosphatase inhibition; P51452; recombinant VHR phosphatase, pNPP absorbance; inhibition, % at 13.3 µM; actives 0.52% (n = 290,000); AID 1654; in the data active = inhibition above about 50%
Target sequence (P51452 whole entry, looked up): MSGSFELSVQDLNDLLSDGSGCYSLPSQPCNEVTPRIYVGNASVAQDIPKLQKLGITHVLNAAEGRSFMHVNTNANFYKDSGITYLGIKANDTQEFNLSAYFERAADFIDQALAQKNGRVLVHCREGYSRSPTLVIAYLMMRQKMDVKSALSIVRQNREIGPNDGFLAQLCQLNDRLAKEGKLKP
Large screens that a line does not name were inactive.

O=C(O)CCSCC(=O)Nc1c(C(=O)C2CC2)oc2ccccc12	none
C=CCn1c(NCc2cc(C)ccc2O)nc2ccccc21	DUSP3 inh 50
COc1ccc(C(=O)NCc2cc(C(C)C)no2)cc1OC1CCN(C(C)C)CC1	none
C[C@H]1COc2cc(Br)ccc2S(=O)(=O)N1Cc1cn(Cc2ccc(C(F)(F)F)cc2)nn1	none (no result: BJeLR lethal, SARS 3CLpro inh, DUSP3 inh)
COCCCNC(=S)N1CCCN(c2nc3cc(C)c(C)cc3cc2C#N)CC1	none
Cc1cc(C(=O)N2CCC2(C)C(=O)NCCC#N)nn1C (stereo unspecified)	none (no result: BJeLR lethal, SARS 3CLpro inh, DUSP3 inh)
COc1ccc([C@H]2CC(=O)C[C@@H](CCn3cc(CCc4ccccc4)nn3)O2)cc1	none (no result: BJeLR lethal, SARS 3CLpro inh, DUSP3 inh)
Cn1c(/C=C/c2ccc([N+](=O)[O-])o2)nc2ccccc2c1=O	BJeLR lethal 82 (no result: PrPC surface inh)
COc1ccc(Nc2nc(N)nc(CCl)n2)cc1	none
O=C(N/N=C/c1cc2ccccc2nc1Cl)/C(=C/c1cccs1)NC(=O)c1ccccc1	DUSP3 inh 51.6
Cc1c(/C=N/Nc2nc3ccccc3[nH]2)c2ccccc2n1C	BJeLR lethal 65
COc1cc(OCc2ccccc2)c2c(CCC(=O)O)cc(=O)oc2c1	none (no result: BJeLR lethal, SARS 3CLpro inh, DUSP3 inh)
CCN1CCN(CCCNC(=O)c2cc3cc4ccc(OC)cc4nc3o2)CC1	DUSP3 inh 55.0 (no result: PrPC surface inh)
CN(C1CCCC1)C1CCN(C(=O)CNC(=O)/C=C/c2ccccc2)CC1	none
CN(C)CCCNC(=O)c1c(N)[nH]c(C(=O)c2ccc(Br)cc2)c1-c1ccc(Br)cc1	none (no result: BJeLR lethal, SARS 3CLpro inh, DUSP3 inh)
O=[N+]([O-])c1cnc(Sc2ccncn2)s1	BJeLR lethal 61.9
Cc1ccc(OCC(=O)NC(C)c2ccc(Cl)c(Cl)c2)c([N+](=O)[O-])n1 (stereo unspecified)	DUSP3 inh 52.0
CCn1c(C(=O)O)c(CC(=O)Nc2ccc(Br)cc2C)c2ccccc21	DUSP3 inh 57
CC(Oc1ccc(Cl)cc1Cl)C(=O)NCCCN1CCOCC1 (stereo unspecified)	none
COc1ccc(S(=O)(=O)N2CCOCC2)cc1N=Nc1sc(N)nc1-c1ccccc1	DUSP3 inh 56
O=C(NCC(=O)N1CCCCCCC1)c1ccc(Cl)c(Cl)c1	none (no result: BJeLR lethal, SARS 3CLpro inh, DUSP3 inh)
CCOc1cc(N2CCOCC2)c(OCC)cc1NC(=O)CN1C(=O)NC(C)(c2ccc(OC)cc2)C1=O (stereo unspecified)	none (no result: BJeLR lethal, SARS 3CLpro inh, DUSP3 inh)
CCOC(=O)C1CCN(S(=O)(=O)c2ccc(-c3ccc(=O)[nH]n3)o2)CC1	DUSP3 inh 51
FC(F)(F)c1nnc2c(Sc3ccc(Cl)cc3)nc3ccccc3n12	BJeLR lethal 59
CCC(C)NC(=O)NCc1ccccc1F (stereo unspecified)	DUSP3 inh 56
O=C(NCC1CCOCC1)c1cc(COc2cccc(C(F)(F)F)c2)on1	none
CCN(CC)c1ccc(C=C2C(=O)NC(=S)NC2=O)cc1	BJeLR lethal 51.4
COc1cccc(N(C(=O)c2snc(C(N)=O)c2N)C(C(=O)NCC2CCCO2)c2cccs2)c1 (stereo unspecified)	none
Cc1ccc(C(=O)c2c3ccc(C(F)(F)F)cc3[n+]([O-])n2CCCC(N)=O)cc1	none (no result: SARS 3CLpro inh, DUSP3 inh)
NCCCn1c(C(=O)c2cc(Cl)c(N)c(Cl)c2)c2ccccc2[n+]1[O-]	none (no result: SARS 3CLpro inh, DUSP3 inh)
Cc1ccc(Nc2nc(N)c([N+](=O)[O-])c(N3CCC(C)CC3)n2)cc1C	none
Cc1ccc(N/C(N)=N/c2nc(CSc3nnc(N)s3)cc(=O)[nH]2)cc1	DUSP3 inh 53
Cc1ccc(-c2nc(Nc3ccc(O)cc3)c3ccccc3n2)cc1	DUSP3 inh 50.7
CC[n+]1c(/C=C/N(C)c2ccccc2)n(-c2ccccc2)c2ccc(-c3nc4ccccc4s3)cc21	BJeLR lethal 91.3 (no result: PrPC surface inh)
CC(=O)Nc1ccc(CN(C)c2c(C)nc3ccc(C(=O)N4CCN(C(C)=O)CC4)cn23)cc1	none (no result: BJeLR lethal, SARS 3CLpro inh, DUSP3 inh)
CC1CCCN(S(=O)(=O)c2ccc(S(=O)(=O)N3CCCN(Cc4ccccc4)C3)cc2)C1 (stereo unspecified)	DUSP3 inh 51.9 (no result: SARS 3CLpro inh)
CCNC(=O)COC(=O)CCC(=O)c1cccs1	none
CCOCCCNC(=S)N(CCO)Cc1cc2cc3c(cc2[nH]c1=O)OCCO3	DUSP3 inh 50
CCCCCN=C(N)N/N=C/c1c[nH]c2ccc(OC)cc12	BJeLR lethal 69.6 (no result: SARS 3CLpro inh, DUSP3 inh)
CC(=O)NNC(=O)c1[nH]c2ccc(Br)cc2c1-c1ccccc1	none
CCC(C#Cc1ccccc1)N(C)C(N)=NC(=O)/C=C/c1ccccc1 (stereo unspecified)	none (no result: BJeLR lethal, SARS 3CLpro inh, DUSP3 inh)
COCCn1nnnc1CN(CCc1ccccc1)Cc1cc2cc(OC)ccc2[nH]c1=O	none (no result: DUSP3 inh)
CCc1ccc(-c2nc(-c3ccncc3)no2)cc1	DUSP3 inh 57.1 (no result: BJeLR lethal)
COc1ccc(S(=O)(=O)Nc2ccc3c(c2)C(=O)N([C@H](C)CO)C[C@H](C)[C@@H](CN(C)C(=O)Nc2ccc(C(F)(F)F)cc2)OCCCC[C@H](C)O3)cc1	none (no result: BJeLR lethal, SARS 3CLpro inh, DUSP3 inh)
CCCCCc1c(C)nc(N2CCc3ccccc32)[nH]c1=O	DUSP3 inh 52.9
COc1cc(OC)c(C#N)c(S(=O)(=O)Cc2ccccc2)c1	none
C[C@@H]1O[C@@H](n2c3ccc(Cl)cc3c3ccc4c5cc(Cl)ccc5[nH]c4c32)[C@H](O)[C@H](O)[C@H]1O	none (no result: BJeLR lethal, SARS 3CLpro inh, DUSP3 inh)
Nc1nc(CCl)nc(N(c2ccccc2)c2ccccc2)n1	BJeLR lethal 64.6
CN(C)S(=O)(=O)NCCNC(=O)c1cc(OCC(F)(F)F)ccc1OCC(F)(F)F	none
COc1ccc(N)cc1NC(=O)CN1CCCC1	DUSP3 inh 58.9
COC(=O)c1nc(N)sc1C(C)C	DUSP3 inh 53
CN1OC[C@@H]2CN3C(=Nc4cc(C(F)(F)F)cc(C(F)(F)F)c4)Sc4ccccc4[C@@H]3C[C@@H]21	none (no result: BJeLR lethal, SARS 3CLpro inh, DUSP3 inh)
COc1ccc(N(C(=O)CCl)C(C(=O)NCCc2ccccc2)c2cccs2)cc1Cl (stereo unspecified)	BJeLR lethal 139
CC(=O)Nc1c2c(nn1-c1ccccc1C)CS(=O)(=O)C2	DUSP3 inh 57
O=C(NCC(=O)N(c1ccccc1)C(C(=O)NC1CCCCC1)c1cccnc1)c1cccs1 (stereo unspecified)	DUSP3 inh 52
COc1ccccc1NC(=O)CN1CCN(C2c3ccccc3-c3ccccc32)CC1	DUSP3 inh 50.8
C=CCN1C(=O)c2n[nH]c(COC)c2C1c1ccc(F)cc1 (stereo unspecified)	none (no result: BJeLR lethal, SARS 3CLpro inh, DUSP3 inh)
Cc1cc(OC(C)C(=O)NCCCN2CCOCC2)ccc1Cl (stereo unspecified)	DUSP3 inh 50
COc1ccc(NC(=O)N2CCN(S(=O)(=O)c3ccc(F)cc3)CC2)c(OC)c1	none
COc1ccc(-c2cc(C#N)nc(N3CCN(c4ccccc4)CC3)n2)cc1	DUSP3 inh 53.4
Cc1cc(C)c(OCCNCc2ccccc2)c(C)c1	none
Cc1c(Cl)cccc1NC(=O)CSc1nc(=O)n(CCCN2CCOCC2)c2c1CCCC2	none (no result: BJeLR lethal, SARS 3CLpro inh, DUSP3 inh)
CCOc1ccc(C(c2nnnn2C(C)(C)C)N2CCN(C(=O)c3ccco3)CC2)cc1 (stereo unspecified)	DUSP3 inh 59.1
O=C(N/N=C/c1ccccc1Cl)c1[nH]c2ccc(Br)cc2c1-c1ccccc1	BJeLR lethal 60.5
O=C(c1ccco1)N1CCN(C(=O)c2oc(=O)c3ccccc3c2-c2ccccc2)CC1	none
CC(=O)Nc1c2c(nn1-c1ccccc1C)CSC2	DUSP3 inh 58
COc1ccc(C(=O)OCC[N+]2(C)CCOCC2)cc1	DUSP3 inh 52.7
O=c1[nH][nH]c2c([N+](=O)[O-])ccc(F)c12	none (no result: BJeLR lethal, SARS 3CLpro inh, DUSP3 inh)
C=Cc1cc(OC)c2c(c1)c(=O)oc1c2cc(OC)c2c(O)ccc(C3OC(C)C(O)C(C)(O)C3O)c21 (stereo unspecified)	PrPC surface inh 31 (no result: BJeLR lethal, SARS 3CLpro inh, DUSP3 inh)
